From PubChem BioAssay (NCATS) come the findings set out here.

Results filed as inconclusive are left out. The source holds several records for some structures; these can differ, active in one and inactive in another. The source made the active and inactive calls. Unless noted, the call rests on the fitted dose curve.

In experiment [1] the target is Peroxisome proliferator-activated receptor delta (Homo sapiens) (UniProt Q03181). Description: qHTS assay for small molecule agonists of peroxisome proliferator-activated receptor delta signaling (AID 588534).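 Further: 0% = DMSO basal wells and 100% = positive control agonist at 10 µM.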 Put shortly: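 Titration series tested in agonist mode on beta-lactamase reporter cells; 18 hrs at 37 C after a 5 hr pre-incubation. Readout: CCF4 fluorescence, 2 hrs RT. Hill equation gives EC50 and maximal response.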
Chain of Peroxisome proliferator-activated receptor delta (Homo sapiens) (Q03181 whole entry, looked up): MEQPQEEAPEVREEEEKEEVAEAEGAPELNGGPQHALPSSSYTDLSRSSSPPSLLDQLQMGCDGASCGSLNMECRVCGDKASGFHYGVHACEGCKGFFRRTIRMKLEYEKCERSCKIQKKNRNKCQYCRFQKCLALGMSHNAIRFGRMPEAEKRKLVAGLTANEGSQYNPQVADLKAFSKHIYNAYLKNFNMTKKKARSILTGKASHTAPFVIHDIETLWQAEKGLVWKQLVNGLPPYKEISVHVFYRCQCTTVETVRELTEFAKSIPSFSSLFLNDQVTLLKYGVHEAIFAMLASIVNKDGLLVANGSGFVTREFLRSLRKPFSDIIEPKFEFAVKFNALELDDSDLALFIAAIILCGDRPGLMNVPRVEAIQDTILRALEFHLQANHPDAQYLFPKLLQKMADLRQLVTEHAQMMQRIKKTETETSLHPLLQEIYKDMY
In general terms: qHTS replaces the single test concentration by a dilution series.

The target of experiment [2] is Thyroid hormone receptor beta (Homo sapiens) (UniProt P10828). As to the kind of experiment: qHTS assay for small molecule agonists of thyroid hormone receptor beta signaling (AID 588545).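 Further: 0% = DMSO only and 100% = 10 nM T3.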 The method in brief:
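Stimulation of a TR-driven beta-lactamase reporter was quantified in GripTite HEK 293 cells. Compound series ran for 18 hrs; curves were normalized to T3 and DMSO controls and fitted to yield EC50.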

A short description of experiment [3]: qHTS assay for small molecule agonists of the antioxidant response element (ARE) signaling pathway (AID 651741; active means well fitted activation curve with a large enough effect in the signal ratio; the % refers to the signal ratio; further: potency means the concentration at half of the fitted maximal effect; on activation: % of control where 0% means no effect). Put shortly:
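Beta-lactamase reporter expression driven by the antioxidant response element in HepG2 cells was detected by fluorescence with LiveBLAzer B/G FRET substrate (2 h, room temperature) following 16 h compound treatment at 37 C.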

Experiment [4] is described as follows: Primary qHTS for inhibitors of SARS-S pseudo-typed particle cell entry (AID 1479145). Further: nearly all actives have a fitted effect of over 45% in size. On activity change, negative = inhibition: on the % scale 0 is the no-effect control and ±100 the full control effect. Particulars: outcome: dose series up to 57.1 µM unless noted.
The nature of experiment [5]: Primary qHTS for Huh7 cytotoxicity: counterscreen for inhibitors of MERS-S pseudotyped particle cell entry (AID 1479147). On activity change, negative = cytotoxicity: on the % scale 0 is the no-effect control and ±100 the full control effect. Particulars: outcome: dose series up to 57.1 µM unless noted.
Experiment [6] is described as follows: Primary qHTS for inhibitors of MERS-S pseudo-typed particle cell entry (AID 1479149). Further: nearly all actives have a fitted effect of over 60% in size. Particulars: outcome: dose series up to 57.1 µM unless noted.
Experiment [7] is described as follows: Primary qHTS for Vero E6 cytotoxicity: counterscreen for inhibitors of SARS-S pseudo-typed particle cell entry (AID 1479150). On activity change, negative = cytotoxicity: on the % scale 0 is the no-effect control and ±100 the full control effect. The conditions noted are these: outcome: dose series up to 57.1 µM unless noted.
A short description of experiment [8]: Cytotoxicity counterscreen for inhibitors of SARS-CoV-2 cell entry (AID 1645845). Further: nearly all actives have a fitted effect of over 50% in size. The conditions noted are these: outcome: dose series up to 57.1 µM unless noted. The method in brief:
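After a 15 min room-temperature ATPLite 1step step, luminescence reflected ATP remaining in HEK293-ACE2 cells exposed to compound for 1 h plus 48 h at 37 C, with percent activity set by cell and no-cell controls.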
Background: A counterscreen serves to expose hits that act by an unwanted route or on another target.

Experiment [9] is described as follows: Primary qHTS to identify inhibitors of SARS-CoV-2 cell entry (AID 1645846). Further: nearly all actives have a fitted effect of over 45% in size. Particulars: SARS-CoV-2 pseudovirus cell entry assay, luminescence; activity change, negative = inhibition: at 57.1 µM (top of the series) unless noted. The method in brief:
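Inhibition of spike-mediated entry was scored in human ACE2-transfected Expi293F cells. Particles were MLV-pseudotyped with Wuhan-Hu-1 S carrying a 19-aa C-terminal deletion; signal was luciferase after two days, scaled between spike PP and fusion-protein-free PP.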

The target of experiment [10] is Glutathione peroxidase 1 (Homo sapiens) (UniProt P07203). Description: Primary qHTS Assay for Inhibitors of Recombinant Selenoprotein Glutathione Peroxidase 1 (GPX1) (AID 1845191; active means well fitted curve in the direction sought with a large enough effect; an effect the other way counts as inactive or inconclusive; further: nearly all actives have a fitted effect of over 65% in size). Put shortly: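 GPX1 10 nM, GR 100 nM, GSH 1 mM, NADPH 0.5 mM, CHP 0.5 mM (final). 30-min cpd preincubation, RT. Ex340/Em450 read t=0, t=15 min.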
Chain of Glutathione peroxidase 1 (Homo sapiens) (P07203 whole entry, looked up): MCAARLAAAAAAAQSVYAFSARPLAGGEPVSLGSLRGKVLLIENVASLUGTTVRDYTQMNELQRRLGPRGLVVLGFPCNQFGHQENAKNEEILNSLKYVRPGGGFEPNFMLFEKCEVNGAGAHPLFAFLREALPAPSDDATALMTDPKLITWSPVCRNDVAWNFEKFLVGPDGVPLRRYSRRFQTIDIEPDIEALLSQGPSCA
Experiment [11] concerns the target Phospholipid hydroperoxide glutathione peroxidase GPX4 (Homo sapiens) (UniProt P36969). Description: Primary qHTS Assay for Inhibitors of Recombinant Selenoprotein Glutathione Peroxidase 4 (GPX4) (AID 1845192; active means well fitted curve in the direction sought with a large enough effect; an effect the other way counts as inactive or inconclusive; further: nearly all actives have a fitted effect of over 65% in size). The method in brief:
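qHTS, GR-coupled: GPX4 200 nM + cpd 30 min RT → GSH 1 mM, NADPH 0.5 mM, GR 100 nM → CHP 0.5 mM start; fluor 340/450 at t0 and t15 min; no-enzyme wells as control.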

For experiment [12], the target named is Alpha-galactosidase (Coffea arabica) (UniProt Q42656). As to the kind of experiment: Counterscreen for Glucocerebrosidase Inhibitors: qHTS Assay for Coffee Bean alpha-Galactosidase at pH 5.9 (AID 998; active means well fitted curve in the direction sought with a large enough effect; an effect the other way counts as inactive or inconclusive;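 further: plate controls were uninhibited enzyme for no effect and no-enzyme basal signal for full effect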). The method in brief: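 In 50 mM citric acid pH 5.9 with 0.005% Tween-20, coffee bean enzyme hydrolyses 80 uM 4-MU alpha-D-galactopyranoside over 20 min at RT. Activity is normalized to controls; AC50 comes from Hill-modelled concentration-response data.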
Chain of Alpha-galactosidase (Coffea arabica) (Q42656 whole entry, looked up): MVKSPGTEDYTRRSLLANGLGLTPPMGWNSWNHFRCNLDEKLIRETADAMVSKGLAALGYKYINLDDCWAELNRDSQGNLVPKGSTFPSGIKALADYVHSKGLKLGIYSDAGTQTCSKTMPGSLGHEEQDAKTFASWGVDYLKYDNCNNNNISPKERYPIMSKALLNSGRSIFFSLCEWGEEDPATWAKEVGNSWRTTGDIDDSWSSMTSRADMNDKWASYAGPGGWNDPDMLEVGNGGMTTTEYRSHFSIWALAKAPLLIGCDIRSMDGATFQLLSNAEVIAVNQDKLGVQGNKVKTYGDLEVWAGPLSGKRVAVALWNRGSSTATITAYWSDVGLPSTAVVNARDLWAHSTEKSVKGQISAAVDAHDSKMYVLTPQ

A short description of experiment [13]: Validation screen for inhibitors of Lassa infection (AID 463096). Further: on the % scale 0 is the no-effect control and ±100 the full control effect.
Experiment [14] in a line: qHTS profiling of the MIPE4 collection as inhibitors of Plasmodium falciparum (3D7) proliferation (AID 743344; call rule not given here;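 further: scaled between DMSO vehicle wells and 0.29 µM artemisinin as full inhibition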). Particulars: P. falciparum 3D7 in erythrocytes, SYBR Green DNA fluorescence, 72 h; at 28.5 µM (top of the series). Put shortly:
(§1)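 Parasite DNA was quantified by SYBR Green I fluorescence (ex 485, em 535 nm) after overnight lysis in saponin/Triton buffer at room temperature. Cultures at 0.3% parasitemia and 2.5% hematocrit were first exposed to compound for 72 h at 37 C; signals were normalised to artemisinin (0.29 uM) and vehicle wells.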

A short description of experiment [15]: qHTS profiling of the MIPE4 collection as inhibitors of Plasmodium falciparum (DD2) proliferation (AID 743345; call rule not given here). Particulars: P. falciparum Dd2 in erythrocytes, SYBR Green DNA, 72 h; at 28.5 µM (top of the series). The method in brief:
as §1

The nature of experiment [16]: qHTS profiling of the MIPE4 collection as inhibitors of Plasmodium falciparum (DD2) proliferation (Rep 2) (AID 743346; call rule not given here). Particulars: P. falciparum Dd2 in erythrocytes, SYBR Green DNA, 72 h; at 28.5 µM (top of the series). The method in brief:
as §1

In experiment [17] the target is Bile acid receptor (Homo sapiens) (UniProt Q96RI1). Description: qHTS assay for small molecule agonists of farnesoid X receptor signaling (AID 588527).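 Further: 0% = vehicle basal and 100% = reference agonist.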 The conditions noted are these: HEK293T FXR-UAS-bla, beta-lactamase ratio, 16 h; stronger effect = higher value. Put shortly:
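FXR-UAS-bla HEK293T, 10% dialyzed FBS; cpds up to 92 uM titration, 16 h 37 C; CCF4 dye 2 h RT; fluorescence. Normalized to chenodeoxycholic acid 100 uM (100%) and DMSO (0%); Hill fit gives EC50, efficacy.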

The nature of experiment [18]: qHTS assay for small molecule agonists of retinoid X receptor alpha signaling (AID 588544).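 On activation: 0% = DMSO basal wells and 100% = reference agonist.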 The conditions noted are these: HEK293T RXRa-UAS-bla, beta-lactamase reporter, 18 h; 530 nm emission.
The target in experiment [19] is Retinoic acid receptor RXR-alpha (Homo sapiens) (UniProt P19793). Described as above.
Chain of Retinoic acid receptor RXR-alpha (Homo sapiens) (P19793 whole entry, looked up): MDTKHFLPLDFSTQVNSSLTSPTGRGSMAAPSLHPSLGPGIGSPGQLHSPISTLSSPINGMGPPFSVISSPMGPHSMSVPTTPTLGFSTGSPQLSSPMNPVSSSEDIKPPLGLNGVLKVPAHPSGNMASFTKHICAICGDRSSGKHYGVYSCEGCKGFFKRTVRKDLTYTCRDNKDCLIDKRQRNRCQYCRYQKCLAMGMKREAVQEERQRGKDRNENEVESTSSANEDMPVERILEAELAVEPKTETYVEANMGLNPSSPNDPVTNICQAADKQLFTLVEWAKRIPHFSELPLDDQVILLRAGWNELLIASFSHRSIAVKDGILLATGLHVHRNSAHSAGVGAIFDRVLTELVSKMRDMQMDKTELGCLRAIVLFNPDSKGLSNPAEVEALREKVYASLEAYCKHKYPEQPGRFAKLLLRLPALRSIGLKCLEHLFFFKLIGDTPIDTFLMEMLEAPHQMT

Chain of Thyroid hormone receptor beta (Homo sapiens) (P10828 whole entry, looked up): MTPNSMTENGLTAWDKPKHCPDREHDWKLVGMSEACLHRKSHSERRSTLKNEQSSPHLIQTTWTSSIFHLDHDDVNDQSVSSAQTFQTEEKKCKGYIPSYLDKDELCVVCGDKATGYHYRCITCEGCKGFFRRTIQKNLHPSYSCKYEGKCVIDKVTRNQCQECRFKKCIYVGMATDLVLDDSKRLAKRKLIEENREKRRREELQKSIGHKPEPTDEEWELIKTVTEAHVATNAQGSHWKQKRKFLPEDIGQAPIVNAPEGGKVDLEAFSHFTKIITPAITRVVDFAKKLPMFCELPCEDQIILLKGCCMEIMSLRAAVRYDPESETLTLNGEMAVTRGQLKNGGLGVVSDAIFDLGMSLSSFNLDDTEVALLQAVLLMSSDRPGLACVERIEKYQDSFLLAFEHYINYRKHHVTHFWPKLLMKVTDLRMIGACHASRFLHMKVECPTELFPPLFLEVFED
Chain of Bile acid receptor (Homo sapiens) (Q96RI1 whole entry, looked up): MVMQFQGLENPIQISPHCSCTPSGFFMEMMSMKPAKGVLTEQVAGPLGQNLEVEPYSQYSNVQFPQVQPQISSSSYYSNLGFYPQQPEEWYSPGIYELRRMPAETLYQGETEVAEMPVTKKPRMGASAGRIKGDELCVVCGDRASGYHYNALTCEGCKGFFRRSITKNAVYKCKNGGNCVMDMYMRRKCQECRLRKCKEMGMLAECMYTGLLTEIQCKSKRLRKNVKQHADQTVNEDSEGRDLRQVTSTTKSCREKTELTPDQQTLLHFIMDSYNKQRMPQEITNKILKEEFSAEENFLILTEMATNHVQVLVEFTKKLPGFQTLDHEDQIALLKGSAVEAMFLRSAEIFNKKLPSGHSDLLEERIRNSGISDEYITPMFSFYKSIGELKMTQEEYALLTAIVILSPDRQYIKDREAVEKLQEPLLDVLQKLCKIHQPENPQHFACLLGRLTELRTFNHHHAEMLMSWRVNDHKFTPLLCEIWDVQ
Chain of Phospholipid hydroperoxide glutathione peroxidase GPX4 (Homo sapiens) (P36969 whole entry, looked up): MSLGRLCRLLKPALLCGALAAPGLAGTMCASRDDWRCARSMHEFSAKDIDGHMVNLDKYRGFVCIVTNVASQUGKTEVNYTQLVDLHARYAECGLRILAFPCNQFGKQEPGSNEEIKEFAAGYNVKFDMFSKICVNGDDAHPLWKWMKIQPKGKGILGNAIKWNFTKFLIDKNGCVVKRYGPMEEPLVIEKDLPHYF

As for `C=Cc1ccccc1`, the molecule was classed as inactive in experiment [1] and in [2]. The Potency result in [3], in experiment [4], in [5], in [6], in experiment [7] and in experiment [8] was “inactive” each time. Moreover, in [9], the activity change, negative = inhibition is -16.9%.

Take `O=C(O)c1cc(O)c2c(c1)[O][Bi][O]2`: the activity change, negative = inhibition was -20% [at 0.573 µM] (inactive) in [4] and -27.2% [at 0.702 µM] in experiment [9]. For the same molecule, in experiment [5], the activity change, negative = cytotoxicity is -1.24% [at 0.573 µM] (inactive). For the same molecule, the outcome in experiment [6] and in experiment [7] was “inactive [at 0.573 µM]” each time.

Consider `C=CCCCCCCCCC(=O)O[C@H]1CC[C@H]2[C@@H]3CCC4=CC(=O)C=C[C@]4(C)[C@H]3CC[C@]12C`, for which the Potency result in experiment [4], in experiment [5], in experiment [6], in experiment [7], in experiment [8] and in experiment [10] was “inactive” each time. The Potency entry in experiment [11] is “inactive”.

On to `C[C@@](Cc1ccc(O)c(O)c1)(NN)C(=O)O`, for which the molecule was called inactive in [12]. For the same molecule, the Potency entry in experiment [13], in [4], in experiment [5], in [6], in experiment [7] and in experiment [8] was “inactive” each time. The Potency result in experiment [9] was “inactive”.

On to `CN[C@@H]1[C@H](O)[C@H](O[C@@H]2[C@H](O)[C@@H](O[C@H]3O[C@H]([C@@H](C)NC)CC[C@H]3N)[C@@H](N)C[C@H]2N)OC[C@]1(C)O`, for which the parasite growth, % of DMSO control in experiment [14] worked out at 81.2%. Also, the parasite growth remaining, % of DMSO control (lower = more inhibition) in experiment [15] came out at 98.7%. Also, the parasite growth, % of control (lower = inhibition) in [16] was found to be 196%. Besides, the outcome in [4] and in experiment [6] was “inactive [at 11.4 µM]” in each case. For the same molecule, the results for the activity change, negative = cytotoxicity in experiment [5], in experiment [7] and in [8] were -2.83% [at 11.4 µM] (inactive), -14.2% [at 11.4 µM] (inactive) and -14.3% [at 11.3 µM] (inactive), respectively. The activity change, negative = inhibition in experiment [9] is -8.26% [at 11.3 µM].

As for `OC[C@H]1O[C@@](CO)(O[C@H]2O[C@H](CO)[C@@H](O)[C@H](O)[C@H]2O)[C@@H](O)[C@@H]1O`, the activation in [17] was -1.48% (inactive). Also, the outcome in [1] was inactive. For the same molecule, the Potency result in experiment [4], in [5], in experiment [6], in experiment [7] and in experiment [8] was “inactive” throughout.

Take `COc1ccc(C(=O)Nc2ccccc2CCC2CCCCN2C)cc1` (configuration not stated): the Potency entry in [4], in experiment [5], in experiment [6] and in [7] was “inactive” in each case. Also, the activity change, negative = inhibition in experiment [9] is -20%.

As for `Cc1cccc(O)c1`, the outcome in experiment [1] and in [2] was inactive. Besides, in experiment [18], the max response was -15.1%. In addition, the Potency result in experiment [19], in [4], in experiment [5], in experiment [6], in experiment [7] and in [8] was “inactive” throughout. In addition, in [3], the Potency was 355 µM (active) and inactive.

On to `CC1(C)S[C@@H]2[C@H](NC(=O)COc3ccccc3)C(=O)N2[C@H]1C(=O)O`, for which the molecule was called inactive in [1]. Moreover, the Potency result in experiment [4], in experiment [5], in [6], in experiment [7] and in [8] was “inactive” in each case. Besides, the activity change, negative = inhibition in experiment [9] was -8.38%.

Consider `CC(C)(C)NCC(O)COc1ccccc1C#N` (configuration not stated), for which the Potency entry in experiment [4], in experiment [5], in experiment [6] and in experiment [7] was “inactive” each time. In experiment [9], the activity change, negative = inhibition is -9.12%.
